High-throughput results (PubChem)
Measles CPE – protection of cells from measles virus; actives 1.5% (n = 140,000); protection (pct of control), % at 4 µM; Measles virus-infected cells, CPE protection, absorbance; AID 841; in the data active = protection mostly above about 24%, no sharp cut-off; inactive = mostly below about 26%
CYP2C19 act – cytochrome P450 2C19 (human) activation. AID 1025. P33261. recombinant CYP2C19, luciferin-H EGE luminescence; active compounds read high; 0 = fully inhibited enzyme, 1 = untreated enzyme. 96,000 tested, under 10 active. activation factor at 5 µM;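 active = activation factor of at least 2 at 5 µM in the primary screen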
Target sequence (P33261 whole entry, looked up): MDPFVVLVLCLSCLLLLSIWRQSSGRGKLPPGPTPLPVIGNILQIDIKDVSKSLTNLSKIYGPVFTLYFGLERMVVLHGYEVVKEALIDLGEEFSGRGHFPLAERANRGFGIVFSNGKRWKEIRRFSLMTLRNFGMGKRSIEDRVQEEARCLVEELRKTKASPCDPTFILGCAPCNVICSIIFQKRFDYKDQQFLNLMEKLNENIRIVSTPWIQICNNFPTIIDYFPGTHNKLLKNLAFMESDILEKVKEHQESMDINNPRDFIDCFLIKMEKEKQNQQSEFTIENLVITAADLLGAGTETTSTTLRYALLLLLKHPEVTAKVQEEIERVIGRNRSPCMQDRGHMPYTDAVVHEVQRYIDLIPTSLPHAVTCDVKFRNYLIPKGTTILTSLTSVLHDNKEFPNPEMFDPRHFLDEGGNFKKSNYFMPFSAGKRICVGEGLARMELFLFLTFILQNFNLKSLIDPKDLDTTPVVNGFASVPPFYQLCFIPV
CYP2C9 activ – increases human cytochrome P450 2C9 activity; actives 1.4% (n = 96,000); activation factor at 5 µM; recombinant CYP2C9, luciferin-H conversion, luminescence; active compounds read high; factor 1 = untreated enzyme, 0 = blocked;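 active = activation factor of 2 or more for CYP2C9 at a 5 µM dose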
CYP2C9 inhib – human CYP2C9 inhibition; P11712; CYP2C9 Supersomes, luciferin-H conversion, luminescence; inhibition, % at 5 µM; actives 20% (n = 96,000);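 active = blocking of liver enzyme CYP2C9 beyond about 50% at 5 µM, limit read from the data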
CYP2C19 inh – blocks human cytochrome P450 2C19 | P33261 | CYP2C19 Supersomes, luciferin-H EGE luminescence, 30 min | inhibition, % at 5 µM | actives 21% (n = 96,000) | AID 778;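 active = CYP2C19 inhibition above a set limit at 5 µM in the primary screen, cut at about 50% in these data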
Numbers stand for hits; i = inactive; nt = not tested or not shown. This is a sample that favours compounds with a hit; in the whole collection about 22% have one here.

SMILES	Measles CPE	CYP2C19 act	CYP2C9 activ	CYP2C9 inhib	CYP2C19 inh
C/C(=N/O)c1ccc2c(c1)OCCOCCOc1cc(/C(C)=N/O)ccc1OCCOCCO2	i	nt	nt	nt	nt
Cc1ccc(C(=O)Nc2cccc(C(=O)NCc3ccccc3)c2)o1	i	i	i	87.9	52.1
CCOC(=O)/C(C#N)=C1/SC(C)C(=O)N1c1ccc(Br)cc1 (stereo not drawn)	i	i	i	71.8	95.4
CCCCCCC(=O)Nc1ccc(C(=O)N2CCCC2)cc1	i	i	i	i	i
CNC(=S)N=Nc1c(O)[nH]c2ccc(C(C)C)cc12	i	nt	nt	nt	nt
Cc1[nH]nc2c1C1(CCN(C(=O)OCc3ccccc3)CC1)C(C#N)=C(N)O2	i	i	i	i	68
N/C(CC(=O)Nc1cccc(C(F)(F)F)c1)=N/O	i	i	i	i	i
CCCCn1cnc2cc(NCc3ccncc3)ccc21	i	i	i	62	56
O=C(CCN1CCOCC1)c1ccc2c(c1)OCCO2	i	nt	nt	nt	nt
CCCCN1C(=O)C(O)(CC(=O)c2c(C)n[nH]c2C)c2cc(Br)ccc21 (stereo not drawn)	73	i	i	i	81
CC(C)COC(=O)n1c(SCC(=O)N(C)C)nc2ccccc21	i	i	i	78	65
COc1ccc(C(=O)NCc2n[nH]c(=S)n2-c2ccccc2)cc1OC	i	i	i	i	i
O=C1c2ccccc2C(=O)N1CCc1csc(-c2ccccc2)n1	39	i	i	i	100
CC(C)c1nc2sc3c(c2c(=O)o1)CCCC3	i	i	i	65.8	50.8
O=Cc1ccc(OC2OCCOC2Oc2ccc(C=O)cc2)cc1 (stereo not drawn)	i	nt	nt	nt	nt
O=c1[nH][nH]c(-c2ccccc2)c1C=Nc1ccc(Cl)cc1	i	i	i	i	i
Cc1ccc(S(=O)(=O)Nc2cccnc2)cc1	i	i	i	i	i
O=C(Nc1ccc(-c2noc(CCc3ccccc3)n2)cc1)c1ccco1	i	i	i	71	i
Cc1ccsc1/C=N/NC(=O)c1ccco1	i	nt	nt	nt	nt
CC(Sc1nncn1-c1ccccc1)C(=O)Nc1cccc([N+](=O)[O-])c1 (stereo not drawn)	i	nt	nt	nt	nt
CC1CCN(C(=O)c2cc(-c3ccccc3O)on2)CC1	i	i	i	i	67.3
CCC1(CC)C(=O)C(C)(C)C(=O)OC1c1cccs1 (stereo not drawn)	i	i	i	i	96.2
CCn1c(CNc2ccc(F)cc2)nnc1SCC(=O)Nc1ccc(OC)cc1	i	nt	nt	nt	nt
COc1ccc(NC(=O)CSC2CCCCC2)cc1	i	i	i	51	98
CCC(Sc1nc(C)cc(C)n1)C(=O)NC1=NN=C(c2ccc(C)cc2)CS1 (stereo not drawn)	i	i	i	i	i
SMILES	Measles CPE	CYP2C19 act	CYP2C9 activ	CYP2C9 inhib	CYP2C19 inh
CCOc1cc(C)nc(NCCc2ccc(OC)c(OC)c2)n1	i	i	i	i	66
Cc1[nH]n(-c2ccccc2)c(=O)c1-c1ccc(Cl)cc1	i	i	i	i	i
CCCCN(C(=O)CNC(=O)c1ccco1)C(C(=O)NC1CCCC1)c1ccc(OC)cc1 (stereo not drawn)	i	i	i	i	i
CC(C)c1ccc2occ(-c3nn[nH]n3)c(=O)c2c1	i	nt	nt	nt	nt
Cc1cccc2cc(C#N)c(SCC(=O)NCC3CCCO3)nc12 (stereo not drawn)	i	nt	nt	nt	nt
COc1ccc(NC(=O)CN2CCN(CC(=O)Nc3ccccc3Cl)CC2)c(OC)c1	i	i	i	74	98
COc1ccc(OC)c(S(=O)(=O)Nc2cccc(F)c2)c1	i	i	i	68	89
CCc1ccc(NC(=O)c2c(Cl)nc(C)c(Cl)c2C)cc1	i	nt	nt	nt	nt
COc1cc(N/C=C(\C(C)=O)c2ccccc2)cc(OC)c1	i	i	i	86	72
O=C(CCC1N=C2c3ccccc3N=C(SCc3ccccc3Cl)N2C1=O)NCc1ccco1 (stereo not drawn)	i	i	i	59.8	i
O=C(COC(=O)c1cc(-c2ccco2)nc2ccccc12)NCc1ccc2c(c1)OCO2	i	nt	nt	nt	nt
Cn1c(-c2ccc(N)cc2)nc2ccccc21	22	i	i	i	i
O=C(CCC1N=C2c3ccccc3N=C(SCc3cccc(Cl)c3)N2C1=O)NCc1ccco1 (stereo not drawn)	i	i	i	66.7	i
CCC1CCCCN1C(=O)Cn1c(=O)oc2ccccc21 (stereo not drawn)	i	i	i	i	83
COc1ccc(C(=O)NCc2cccnc2)cc1Br	i	i	i	72	i
O=C(Nc1nc(-c2ccc3c(c2)OCO3)cs1)C1COc2ccccc2O1 (stereo not drawn)	i	i	i	79.7	i
CCOC(=O)N1CCN(CC(O)c2ccc3c(c2)CCN3)CC1 (stereo not drawn)	i	i	i	i	i
O=C(c1cccc(Cl)c1)N1CCN(Cc2ccncc2)CC1	i	nt	nt	nt	nt
S=C(NCc1ccncc1)Nc1cccc(Cl)c1	i	nt	nt	nt	nt
O=C(Nc1cc(Cl)ccc1Cl)c1ccc(OC(=O)c2ccco2)cc1	i	i	i	i	i
O=C(/C(Br)=C/Nc1cc(Cl)ccc1Cl)C(F)(F)F	i	nt	nt	nt	nt
COc1cc(NC(=O)Cc2cccs2)ccc1-n1cnnn1	29.0	i	i	i	52.8
CCCC(c1nnnn1CC1CCCO1)N1CCN(c2nc3ccccc3s2)CC1 (stereo not drawn)	i	nt	nt	nt	nt
O=C(Cc1nn[nH]n1)c1ccccc1O	i	nt	nt	nt	nt
CC(C)OC(=O)CSc1nnc(-c2ccncc2)n1N	i	i	i	56	86
SMILES	Measles CPE	CYP2C19 act	CYP2C9 activ	CYP2C9 inhib	CYP2C19 inh
Cc1ccc(-n2nc(C)cc2NC(=O)c2ccc(C)s2)cc1	i	i	i	i	76
CC(=O)Nc1ccc(NC(=O)CC2Nc3cccc4cccc(c34)NC2=O)cc1 (stereo not drawn)	i	i	i	63	i
O=C(NCc1ccco1)c1ccc(COc2cc(Cl)ccc2Cl)cc1	i	nt	nt	nt	nt
COc1ccccc1N1CCN(CC(=O)Nc2sccc2C#N)CC1	i	nt	nt	nt	nt
CCOC(=O)c1[nH]c(CSc2nnnn2-c2ccccc2C)c(C(=O)OCC)c1C	i	i	i	54	i
CC1CCCCN1C(=O)Cn1c(=O)n(CCC(=O)NCc2ccco2)c(=O)c2sccc21 (stereo not drawn)	i	i	i	i	i
